This is part of a sample that, as a whole, favours compounds with a hit. Of some 83,000 tested, about 20% had one in any assay.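 Each cell line was grown in a 96-well plate and treated with one concentration of compound for 48 hours. Values below 10 were considered active.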 Unmarked numbers belong to inactive results. Activity calls are given as the source filed them.
Each compound was assayed on NCI-H322M lung (assay: NCI-60 one-dose screen, 48 h (100 = growth as untreated, 0 = no growth, -100 = all killed)). Conditions: 10 µM unless noted.

Row | Structure (SMILES) | growth
1 | CCCCN(CCCC)c1ccc(C(=N)c2ccc(N(CCCC)CCCC)cc2)cc1 | 11.9%
2 | Clc1ccc(-c2nc3ccccc3s2)cc1Cl | 110%
3 | Cc1nc2c3c(ncn2n1)Oc1c(c(=O)[nH]c2ccccc12)C3c1ccc(Cl)cc1 (stereo not drawn) | 100%
4 | O=C(NNC(=S)Nc1ccccc1)c1cc2ccc1CCc1ccc(cc1)CC2 | 77.7%
5 | O=C(Nc1ccc2c(c1)OCCO2)C(=O)c1c[nH]c2ccccc12 | 54.3%
6 | COc1ccc2c(c1)C(c1cc(OC)c3c(c1)OCO3)C1=C(COC1=O)N2 (stereo not drawn) | 51.4%
7 | Fc1ccc(Nc2nc(NCCNc3ccnc4cc(Cl)ccc34)nc(N3CCOCC3)n2)cc1 | 73.7%
8 | S=c1[nH]nc(-c2cc3ccc2CCc2ccc(cc2)CC3)n1-c1ccccc1 | 96.4%
9 | CC(C)(C)NCCC(O)c1cc2c(Cl)cc(Cl)cc2c2cc(C(F)(F)F)ccc12 (stereo not drawn) | -54.2% (active)
10 | COc1ccc2cc(-c3ccc(-c4ccc(C(=N)N)cc4)s3)ccc2c1 | 97.7%
11 | CCN(CC)CCC(CNc1c2ccc(Cl)cc2nc2ccc(OC)cc12)c1ccccc1 (stereo not drawn) | 17.5%
12 | Cc1ccc(S(=O)(=O)C2=C3C(=C(c4ccccc4)c4ccccc43)CN(S(=O)(=O)c3ccc(C)cc3)C2)cc1 | 93.8%
13 | Cc1ccc(S(=O)(=O)NCCNc2nccc(-c3c(-c4cccc(N)c4)nc4sccn34)n2)cc1 | 108%
14 | CC(C)NCCCNC1=C(Cl)C(=O)c2ccccc2C1=O | 105%
15 | COc1cccc(CC(C)=C(c2ccc(OCCN(C)C)cc2)c2ccc(OCCN(C)C)cc2)c1 | 1.04% (active)
16 | S=c1[nH]nc(-c2cc3ccc2CCc2ccc(cc2)CC3)n1C1CC1 | 105%
17 | COc1ccc(Nc2[nH]n3c(=O)cc(-c4ccccc4)nc3c2C(=O)Nc2ccc(C)cc2)c(OC)c1 | 81.5%
18 | O=c1[nH]c2ccc(Br)cc2c2c1C(c1ccc(Cl)cc1)c1c(ncn3nc(-c4ccco4)nc13)O2 (stereo not drawn) | 75.3%
19 | COc1cc(-c2nn(-c3cccc(NC(=O)Nc4cc(C(F)(F)F)cc(C(F)(F)F)c4)c3)cc2-c2ccncc2)ccc1Cl | 26.1%
20 | COc1cc(/C=C/C(=O)N2CCN(C(=O)/C=C/c3cc(OC)c(OC)c(OC)c3)CC2)cc(OC)c1OC | 113%

Row | Structure (SMILES) | growth
21 | CCN(CC)CCOC(=O)C(c1ccccc1)(c1ccccc1)C(C)C | 82.3%
22 | C=C[C@@H]1C[C@H](O)Cc2c(C)cc(C)cc2N1 | 117%
23 | N=C(N)c1ccc(-c2cc(Cl)cc(Cl)c2)cn1 | 94%
24 | CCCCCCCCCCCCNC(=O)[C@H]1CSC(c2ccsc2)N1 (stereo partly drawn) | 3.58% (active)
25 | O=C(NCc1cn(Cc2cccc(Oc3ccccc3)c2)nn1)c1cccnc1Nc1ccc(F)cc1 | 77.4%
26 | CCN1CCN(CC(=O)N2c3cccc4cccc(c34)N(C(=O)CN3CCN(CC)CC3)C2c2cn(-c3ccccc3)nc2-c2cccc([N+](=O)[O-])c2)CC1 | 25.3%
27 | O=S(=O)(NCCCNc1nccc(-n2ccc3cccnc32)n1)c1ccc(Br)cc1 | 103%
28 | COC(=O)C(Sc1ccc(Cl)cc1)C1SC(=S)N(Cc2ccccc2)C1=O (stereo not drawn) | 105%
29 | Cc1ccc2[nH]c(=O)c3c(c2c1)Oc1ncn2nc(-c4ccco4)nc2c1C3c1ccc(Cl)cc1 (stereo not drawn) | 96.1%
30 | c1ccc(-c2cn(-c3ccccc3)c(-c3ccccc3)n2)cc1 | 104%
31 | CCN(CC)CCCC(C)Nc1c2ccc(Cl)cc2nc2cc(OC)c(OC)cc12 (stereo not drawn) | 0.383% (active)
32 | CN(C)c1cccc2c(S(=O)(=O)/N=C(\N)Nc3nc4ccccc4s3)cccc12 | 83.4%
33 | O=C(Nc1ccc(Cl)c(Cl)c1)NS(=O)(=O)c1cnccc1Oc1ccc(F)cc1 | 89.2%
34 | Cc1ccc2nc(Cl)cc(=O)n2c1 | 116%
35 | Cn1ccc(=O)c(S(N)(=O)=O)c1 | 108%
36 | COc1ccc(-c2c(N)n[nH]c2-c2cc3c(c(OC)c2OC)OCO3)cc1 | 100%
37 | CC(=O)Oc1csc(N(C(C)=O)c2cccc(C(F)(F)F)c2)n1 | 99%
38 | C=C1CCC2C3(C)COC(C)(C)OC3CCC2(C)C1C/C=C1/C(=O)OCC1Oc1ccccc1OC (stereo not drawn) | 96.6%
39 | COc1ccc(/C=C\c2cc(OC)c(OC)c(OC)c2)cc1OC(=O)c1cccc(Cn2cc(CCOC(=O)c3cccc(Cn4nnc5c4C(=O)c4ccccc4C5=O)c3)nn2)c1 | 50.5%

Each compound was assayed on HOP-62 NSCLC in the same assay as above. Conditions: 10 µM unless noted.

Row | Structure (SMILES) | growth
40 | CCCCN(CCCC)c1ccc(C(=N)c2ccc(N(CCCC)CCCC)cc2)cc1 | -96.8% (active)
41 | Clc1ccc(-c2nc3ccccc3s2)cc1Cl | 104%
42 | Cc1nc2c3c(ncn2n1)Oc1c(c(=O)[nH]c2ccccc12)C3c1ccc(Cl)cc1 (stereo not drawn) | 87.3%
43 | O=C(NNC(=S)Nc1ccccc1)c1cc2ccc1CCc1ccc(cc1)CC2 | 64.7%
44 | O=C(Nc1ccc2c(c1)OCCO2)C(=O)c1c[nH]c2ccccc12 | 42.9%
45 | COc1ccc2c(c1)C(c1cc(OC)c3c(c1)OCO3)C1=C(COC1=O)N2 (stereo not drawn) | 36.5%
46 | Fc1ccc(Nc2nc(NCCNc3ccnc4cc(Cl)ccc34)nc(N3CCOCC3)n2)cc1 | 85%
47 | S=c1[nH]nc(-c2cc3ccc2CCc2ccc(cc2)CC3)n1-c1ccccc1 | 106%
48 | CC(C)(C)NCCC(O)c1cc2c(Cl)cc(Cl)cc2c2cc(C(F)(F)F)ccc12 (stereo not drawn) | -87.1% (active)
49 | COc1ccc2cc(-c3ccc(-c4ccc(C(=N)N)cc4)s3)ccc2c1 | 93.3%
50 | CCN(CC)CCC(CNc1c2ccc(Cl)cc2nc2ccc(OC)cc12)c1ccccc1 (stereo not drawn) | -49.8% (active)
51 | Cc1ccc(S(=O)(=O)C2=C3C(=C(c4ccccc4)c4ccccc43)CN(S(=O)(=O)c3ccc(C)cc3)C2)cc1 | 88.6%
52 | Cc1ccc(S(=O)(=O)NCCNc2nccc(-c3c(-c4cccc(N)c4)nc4sccn34)n2)cc1 | 105%
53 | CC(C)NCCCNC1=C(Cl)C(=O)c2ccccc2C1=O | 98.3%
54 | COc1cccc(CC(C)=C(c2ccc(OCCN(C)C)cc2)c2ccc(OCCN(C)C)cc2)c1 | 3.07% (active)
55 | S=c1[nH]nc(-c2cc3ccc2CCc2ccc(cc2)CC3)n1C1CC1 | 104%
56 | COc1ccc(Nc2[nH]n3c(=O)cc(-c4ccccc4)nc3c2C(=O)Nc2ccc(C)cc2)c(OC)c1 | 80.3%
57 | O=c1[nH]c2ccc(Br)cc2c2c1C(c1ccc(Cl)cc1)c1c(ncn3nc(-c4ccco4)nc13)O2 (stereo not drawn) | 50%
58 | COc1cc(-c2nn(-c3cccc(NC(=O)Nc4cc(C(F)(F)F)cc(C(F)(F)F)c4)c3)cc2-c2ccncc2)ccc1Cl | -77.6% (active)
59 | COc1cc(/C=C/C(=O)N2CCN(C(=O)/C=C/c3cc(OC)c(OC)c(OC)c3)CC2)cc(OC)c1OC | 102%

Row | Structure (SMILES) | growth
60 | CCN(CC)CCOC(=O)C(c1ccccc1)(c1ccccc1)C(C)C | 83.2%
61 | C=C[C@@H]1C[C@H](O)Cc2c(C)cc(C)cc2N1 | 91.5%
62 | N=C(N)c1ccc(-c2cc(Cl)cc(Cl)c2)cn1 | 91.6%
63 | CCCCCCCCCCCCNC(=O)[C@H]1CSC(c2ccsc2)N1 (stereo partly drawn) | -94.7% (active)
64 | O=C(NCc1cn(Cc2cccc(Oc3ccccc3)c2)nn1)c1cccnc1Nc1ccc(F)cc1 | 59.3%
65 | CCN1CCN(CC(=O)N2c3cccc4cccc(c34)N(C(=O)CN3CCN(CC)CC3)C2c2cn(-c3ccccc3)nc2-c2cccc([N+](=O)[O-])c2)CC1 | 0.226% (active)
66 | O=S(=O)(NCCCNc1nccc(-n2ccc3cccnc32)n1)c1ccc(Br)cc1 | 109%
67 | COC(=O)C(Sc1ccc(Cl)cc1)C1SC(=S)N(Cc2ccccc2)C1=O (stereo not drawn) | 95.1%
68 | Cc1ccc2[nH]c(=O)c3c(c2c1)Oc1ncn2nc(-c4ccco4)nc2c1C3c1ccc(Cl)cc1 (stereo not drawn) | 92.1%
69 | c1ccc(-c2cn(-c3ccccc3)c(-c3ccccc3)n2)cc1 | 82%
70 | CCN(CC)CCCC(C)Nc1c2ccc(Cl)cc2nc2cc(OC)c(OC)cc12 (stereo not drawn) | 32.3%
71 | CN(C)c1cccc2c(S(=O)(=O)/N=C(\N)Nc3nc4ccccc4s3)cccc12 | 40.6%
72 | O=C(Nc1ccc(Cl)c(Cl)c1)NS(=O)(=O)c1cnccc1Oc1ccc(F)cc1 | 80.6%
73 | Cc1ccc2nc(Cl)cc(=O)n2c1 | 100%
74 | Cn1ccc(=O)c(S(N)(=O)=O)c1 | 92.4%
75 | COc1ccc(-c2c(N)n[nH]c2-c2cc3c(c(OC)c2OC)OCO3)cc1 | 101%
76 | CC(=O)Oc1csc(N(C(C)=O)c2cccc(C(F)(F)F)c2)n1 | 94.4%
77 | C=C1CCC2C3(C)COC(C)(C)OC3CCC2(C)C1C/C=C1/C(=O)OCC1Oc1ccccc1OC (stereo not drawn) | 105%
78 | COc1ccc(/C=C\c2cc(OC)c(OC)c(OC)c2)cc1OC(=O)c1cccc(Cn2cc(CCOC(=O)c3cccc(Cn4nnc5c4C(=O)c4ccccc4C5=O)c3)nn2)c1 | 14.9%
